Assay outcomes deposited in PubChem by Paczesny and Yang Labs, IUPUI and University of Michigan.
Many of the other results were omitted from the sample, so hits are more common in it than they were.
ST2 inh – inhibitors of human ST2 (IL1RL1) binding to IL-33, primary screen, biochemical, AlphaLISA; Interleukin-1 receptor-like 1 (Homo sapiens), Q01638; AlphaLISA ST2-Fc/biotin-IL-33 interaction, 1 h; inhibition, % for hits at 17 µM; 78,000 tested, 2.3% active; in the data active = inhibition above about 30%
Target sequence (Q01638 whole entry, looked up): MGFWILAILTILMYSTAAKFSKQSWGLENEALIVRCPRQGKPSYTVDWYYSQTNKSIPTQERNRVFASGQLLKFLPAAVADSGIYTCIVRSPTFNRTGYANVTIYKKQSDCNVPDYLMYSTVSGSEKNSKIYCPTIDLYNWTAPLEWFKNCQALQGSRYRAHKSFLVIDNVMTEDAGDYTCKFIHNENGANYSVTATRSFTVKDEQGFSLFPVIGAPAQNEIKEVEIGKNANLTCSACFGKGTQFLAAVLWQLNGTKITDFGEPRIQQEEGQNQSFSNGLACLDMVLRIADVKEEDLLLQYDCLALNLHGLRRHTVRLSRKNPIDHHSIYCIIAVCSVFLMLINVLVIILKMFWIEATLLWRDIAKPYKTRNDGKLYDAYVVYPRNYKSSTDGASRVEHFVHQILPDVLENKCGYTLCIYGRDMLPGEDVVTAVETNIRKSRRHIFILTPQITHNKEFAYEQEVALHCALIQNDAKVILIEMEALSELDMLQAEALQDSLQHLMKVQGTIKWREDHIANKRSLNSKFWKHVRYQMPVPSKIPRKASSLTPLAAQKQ
An asterisk follows results filed as active; i = inactive; ! = a repeat was not active.

SMILES	ST2 inh
COc1cccc(C(=O)Oc2ccc3oc(=O)sc3c2)c1	i
N#CCc1nc(CSc2nnnn2-c2ccccc2)cs1	i
CCSc1nnnn1-c1ccc2c(c1)OCO2	i
O=C1S/C(=C/c2cccc(Cl)c2)C(=O)N1CN1CCCCC1	i
COc1ccc(/C=c2\sc3n(c2=O)CN(c2cccc(F)c2)CN=3)cc1OC	i
Cc1ccc2[nH]c3c(c2c1)CCCC3NCc1ccc(F)cc1 (stereo not given)	32%*
COc1ccc(Nc2c(-c3ccccn3)nc3ccc(Br)cn23)cc1	i
Cc1ccc2oc(-c3cc(N)ccc3O)nc2c1	45%*
CC(C)=CCC/C(C)=C/CC(O)/C(C)=C/Cc1cc(C(=O)O)ccc1O (stereo not given)	i
O=c1[nH]c2ccccc2n1C1=CCN(c2nccc(N3CCC(O)C3)n2)CC1 (stereo not given)	i
O=C(Nc1ccc(Br)cc1)C1c2ccccc2Oc2ccccc21	i
O=C1Nc2ccccc2C(O)(C(=O)NCc2ccc3c(c2)OCO3)N1c1ccccc1 (stereo not given)	30%*
COc1ccc(OC)c(S(=O)(=O)N2CCN(c3cc(-c4ccc(C)cc4)ncn3)CC2)c1	i
COc1cccc2c1OC1(C)CC2NC(=O)N1c1cccc(Cl)c1 (stereo not given)	i
OC(COc1ccc(Cl)cc1)CN1CCN(c2ccc(F)cc2)CC1 (stereo not given)	i
O=C(N[C@H]1C[C@H]2C(=O)NC[C@@H](CCC(=O)N3CCN(c4ccccn4)CC3)N2C1)c1cccs1	33%*
O=C(CCCCCN1C(=O)c2ccccc2C1=O)Nc1cccc(C(F)(F)F)c1	i
Cc1cc2c(cc1Cl)N1CCS(=O)(=O)N=C1S2	i
COc1ccc(CN2CCN(c3ccc(Cl)cc3)CC2)c(OC)c1C	i
Cc1ccc(-c2csc(NC(=O)c3cc(=O)c4ccccc4o3)n2)c(C)c1	i
O=C(O)c1cccc(NC2=CC(=NS(=O)(=O)c3ccc(F)cc3)c3ccccc3C2=O)c1	45%*
COc1ccc(S(=O)(=O)Nc2ccc(Cl)cn2)cc1OC	i
O=C(Cn1nc(-c2ccccc2)ccc1=O)NCCN1CCC(Cc2ccccc2)CC1	i
O=C(c1ccc([N+](=O)[O-])cc1)N1CCN(c2ccccn2)CC1	i
Cc1ccc(NC(=O)Cn2ncc3c(=O)oc4ccccc4c32)c(Br)c1	i
SMILES	ST2 inh
COc1ccc(/C=C2\C(=O)N(c3cccc(Cl)c3)N=C2C)cc1Br	i
CC(=O)c1[nH]c(C)c(C(=O)N2CC[C@@H](c3sccc3C)[C@H](O)C2)c1C	i
CN(Cc1csc(-c2ccccc2)n1)C(=O)CC1COCCN1 (stereo not given)	i
CCCCOc1ccc(C2C(C#N)=C(N)Oc3n[nH]c(C)c32)cc1 (stereo not given)	i
COCC(C)NCc1cccc(-c2cn[nH]c2)c1 (stereo not given)	i
CCn1cc(C(=O)NCc2ccc3c(c2)OCO3)c2c3ccccc3n(C)c2c1=O	i
CCn1cc(S(=O)(=O)CC(=O)NC2CCCCC2)c2ccccc21	i
CCCSc1nnc2c(n1)OC(c1ccc3c(c1)OCO3)N(C(C)=O)c1ccccc1-2 (stereo not given)	i
COc1cc(C(=O)O/N=C(/N)c2cccnc2)cc(OC)c1OC	i
O=C1CC(C(=O)N2CC(c3ccncc3)C2)CN1Cc1cccnc1 (stereo not given)	i
Cc1ccc(NC(=O)CNCc2noc(-c3ccc4c(c3)OCO4)n2)c(C)c1	i
O=C(CN1C(=O)c2ccccc2C1=O)Nc1nc(-c2ccncc2)cs1	36%*
COc1ccccc1-c1ncnn1-c1sc2c(c1C#N)CCCCC2	48%*
COc1ccc(S(=O)(=O)N(CC(=O)Nc2ccc3c(c2)OCCO3)Cc2ccccc2)cc1	i
O=C1CC(c2ccccc2)CC2=C1C(c1cc(Br)ccc1F)Nc1ccccc1N2 (stereo not given)	i
CC(=O)c1ccc(NC(=O)c2cc(-c3ccco3)on2)cc1	i
Cc1cccc(Cc2c(C)nc3nc(SCC(=O)N4CCC5(CC4)OCCO5)nn3c2C)c1	i
Cc1ccoc1C(=O)N1CCCn2nc(C(=O)Nc3ccccc3)cc2C1	i
Cc1ccc2nc(NC(=O)c3cc(=O)c4ccccc4o3)sc2c1	i
O=C1C(=O)N(CCc2ccccc2)C(c2ccc(Cl)cc2)C1=C(O)c1ccccc1 (stereo not given)	i
Cc1ccc2[nH]c3c(c2c1)CN(Cc1ccccc1)CC3	i
Cc1ccc(N2C(=O)CC(Sc3nc4ccccc4o3)C2=O)cc1 (stereo not given)	i
COc1ccc(NS(=O)(=O)c2cccc(C(=O)Nc3ccccc3C(=O)O)c2)cc1	i
CCSCCOC(=O)C1=C(C)Nc2ccccc2S1	43%*
Cc1ccc2nc(-c3cccc(N=Cc4cccc([N+](=O)[O-])c4O)c3)oc2c1	i
SMILES	ST2 inh
Cc1ccccc1-n1ncc(C(C)NC(=O)Cc2ccc3c(c2)OCO3)c1C (stereo not given)	i
O=C(Nc1ccccc1[N+](=O)[O-])C1C2CCCCC21 (stereo not given)	39%*
Cc1ccc(Nc2cc(C)nc(Nc3ccc(NC(=O)c4ccccc4C)cc3)n2)cc1	i
CC(C)c1ccc(C(=O)N2CCCc3ccccc32)cc1	i
CCCCOc1ccc(/C=c2\sc3nc(-c4cccs4)nn3c2=O)cc1OC	i
COc1ccc(-n2nc(C(=O)NCc3ccco3)c3c4ccccc4n(C)c3c2=O)cc1Cl	i
C[C@@]12CC[C@@H](C[C@@H]1N)C2	41%*
COc1cccc(N2CCN(C3CCC(C)C3)CC2)c1 (stereo not given)	31%*
CC(C)(C)CC(=O)Nc1ccc(Nc2ccccc2)cc1	33%*
CC(C)CCNC(=O)C1c2c(n(C)c3ccccc23)SCC(=O)N1CCCOC(C)C (stereo not given)	i
O=c1oc2cc([N+](=O)[O-])ccc2nc1C=C(O)c1ccco1	i
O=C(Nc1ccc(Oc2ccccc2)cc1)O[C@@H]1CO[C@H]2[C@@H]1OC[C@@H]2Nc1nccc(-c2cccs2)n1	34%*
O=C(Nc1ccc([N+](=O)[O-])cc1)c1cnc2n(c1=O)CCS2	i
O=C(Nc1nc(-c2cc3ccccc3oc2=O)cs1)c1cc(=O)c2ccccc2o1	i
Cc1ccc(NS(=O)(=O)c2c(C)n[nH]c2C)c(C)c1	i
Cc1ccc(NC(=O)CN(c2ccc(C)c(Cl)c2)S(C)(=O)=O)c(C)c1	i
CC1CCN(CCNS(=O)(=O)c2cccc3nonc23)CC1	i
O=C(Cc1cccs1)NC1CC(=O)N(CCc2ccccc2)C1 (stereo not given)	i
O=C(c1cc(Cl)ccc1Cl)N1CCCc2ccccc21	i
COc1cccc(C2C(C(N)=O)=C(C)Nc3ncnn32)c1OC (stereo not given)	i
O=C(COC(=O)c1ccc(Cl)cc1)c1ccc(Br)cc1	i
COc1ccc(C(=O)NC[C@H]2O[C@@H](CO)[C@@H](O)[C@H]2N2CCN(c3ccc(F)cc3)CC2)cc1	i
Cc1oc2ccc(OC(=O)c3ccc(Cl)cc3)cc2c1C(=O)OC(C)C	i
Cc1ccc(NC(=O)c2cc3ccccc3o2)c(C)c1	i
CC(=O)c1ccc(NC(=O)c2cc3cc(Br)ccc3oc2=O)cc1	39%*
O=[N+]([O-])c1ccc(-c2cnc3ccccc3n2)cc1	31%*
